Measured values as given in paper PMC4336329 (PLoS ONE, 2015).
Screen size: about 310,000 compounds; about 14,000 (4.5%) showed an effect of 50% or more. Effects have a minus sign here. The entries come from a sample that favours strong results as a whole.

Biological target: human ether-à-go-go-related gene (hERG) potassium channel (human, UniProt Q12809)
Assay: primary screen, population patch clamp on CHO cells stably expressing hERG; higher = less effect of the substance
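Note: peak tail current of the secondary pulse compared with the same well before compound.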

Sequence of human ether-à-go-go-related gene (hERG) potassium channel (Q12809 whole entry, looked up): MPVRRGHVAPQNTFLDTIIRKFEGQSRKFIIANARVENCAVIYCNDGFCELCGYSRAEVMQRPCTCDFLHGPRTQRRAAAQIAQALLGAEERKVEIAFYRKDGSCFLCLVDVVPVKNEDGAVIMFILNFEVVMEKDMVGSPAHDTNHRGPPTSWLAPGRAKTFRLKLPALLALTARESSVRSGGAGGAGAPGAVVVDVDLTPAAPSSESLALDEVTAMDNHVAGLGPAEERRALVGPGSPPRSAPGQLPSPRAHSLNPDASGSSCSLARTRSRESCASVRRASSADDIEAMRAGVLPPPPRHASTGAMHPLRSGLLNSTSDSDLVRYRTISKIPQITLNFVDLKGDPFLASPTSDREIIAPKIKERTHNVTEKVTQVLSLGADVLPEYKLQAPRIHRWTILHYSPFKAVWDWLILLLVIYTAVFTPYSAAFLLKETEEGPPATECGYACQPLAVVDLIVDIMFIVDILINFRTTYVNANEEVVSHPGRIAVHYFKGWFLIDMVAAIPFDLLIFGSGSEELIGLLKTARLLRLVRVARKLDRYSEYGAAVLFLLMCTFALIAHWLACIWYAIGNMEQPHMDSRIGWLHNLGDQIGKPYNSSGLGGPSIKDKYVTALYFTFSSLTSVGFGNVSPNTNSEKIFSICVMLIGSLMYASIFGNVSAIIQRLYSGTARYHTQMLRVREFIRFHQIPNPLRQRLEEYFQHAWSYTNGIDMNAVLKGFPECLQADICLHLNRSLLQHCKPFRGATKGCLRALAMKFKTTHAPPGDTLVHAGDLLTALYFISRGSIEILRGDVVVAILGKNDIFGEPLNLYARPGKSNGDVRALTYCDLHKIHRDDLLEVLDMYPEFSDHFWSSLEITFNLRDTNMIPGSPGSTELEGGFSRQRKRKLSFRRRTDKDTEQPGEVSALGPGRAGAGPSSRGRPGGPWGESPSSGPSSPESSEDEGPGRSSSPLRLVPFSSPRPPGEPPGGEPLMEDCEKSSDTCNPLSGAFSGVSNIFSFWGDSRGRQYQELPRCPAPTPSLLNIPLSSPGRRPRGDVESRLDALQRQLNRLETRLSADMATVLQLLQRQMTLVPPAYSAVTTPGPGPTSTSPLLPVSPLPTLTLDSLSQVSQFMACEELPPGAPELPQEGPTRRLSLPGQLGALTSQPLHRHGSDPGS

Row | Structure (SMILES) | hERG current change (%, negative = inhibition) at 10uM [%]
1 | O=C(O)CC1c2ccccc2CCN1S(=O)(=O)c1ccc(F)cc1 (stereo not shown) | 8.32
2 | COc1ccc(-c2nnn(Cc3nc(N)nc(N4CCOCC4)n3)n2)cc1OC | -0.202
3 | COc1ccccc1Oc1ccc(N2CC(C(=O)OCC(=O)c3ccccc3)CC2=O)cc1 (stereo not shown) | 18
4 | CC(=O)N1CCN(c2ccc(NC(=O)c3cc4ccccc4o3)cc2)CC1 | -24.5
5 | COc1cc(/C=N/NC(=O)c2ccccn2)ccc1OC(=O)c1ccccc1Br | -1.22
6 | O=C(NCC1CCCO1)c1ccc(-c2cccc(C(F)(F)F)c2)o1 (stereo not shown) | -16.2
7 | CCOc1ccccc1CNS(=O)(=O)c1cc(-c2cc(C)no2)ccc1C | -19
8 | Cc1sc2ncn(CC(=O)N3CCN(c4ccccn4)CC3)c(=O)c2c1S(=O)(=O)N1CCCCC1 | -36.7
9 | CC(=NCc1ccco1)c1c(C)[nH]n(-c2nc3ccccc3s2)c1=O | 3.78
10 | COc1cccc(-c2ccc(=O)n(CC(=O)Nc3ccc(C(=O)N4CCCC4)cc3)n2)c1 | -15.4
11 | O=C(Nc1ccccn1)c1cccc(S(=O)(=O)N2CCOCC2)c1 | -6.45
12 | CC(C)N(C(=O)Cn1c(SCC(=O)NCc2ccc3c(c2)OCO3)nc2ccccc21)C(C)C | -34.1
13 | CC(=O)N1CC(C)Oc2ccc(S(=O)(=O)Nc3ccc(Cl)cn3)cc21 (stereo not shown) | 3.04
14 | COc1ccccc1NC(=O)CN1CCC(C(=O)c2ccc(F)cc2)CC1 | -38.5
15 | Cn1nnnc1SCC(=O)N1CCN(c2ccccc2)CC1 | 12.4
16 | COc1ccc(C(=O)C2CCCN(Cc3cccn3-c3ccccn3)C2)cc1F (stereo not shown) | -78.5
17 | O=c1[nH]c(=O)n(C2CCCCCC2)c(O)c1C=NC1CCN(Cc2ccccc2)CC1 | -53.2
18 | COc1cccc(CNC(=O)CCC2CCCN(Cc3ccc4c(c3)CCO4)C2)c1 (stereo not shown) | -33.6
19 | C[C@@H]1CC[C@]2(O[C@H](CCO)C[C@@H](O)[C@@H]2O)O1 | 0.536
20 | CCOC(=O)C1(CCOc2ccccc2)CCN(Cc2cccs2)CC1 | -81.8
21 | COc1ccc(Cl)cc1NC(=O)COc1cccc(-n2cnnn2)c1 | 10.3
22 | CC(=O)c1c(C)[n+]([O-])c2ccc3c(non3O)c12 | 13.6
23 | CC(C)c1ccc(OCC(O)CN2CCCC2)cc1.Cl (stereo not shown) | -11.1
24 | N#C/C(=C\C=C\c1ccccc1)C(=O)NCc1ccco1 | -3.85
25 | COc1ccc(C(=O)N2CCC3(CC2)NCCc2[nH]cnc23)cc1 | -18.8
26 | CCCn1c(C(Cc2ccccc2)NC(=O)COC)nc2ccccc21 (stereo not shown) | 2.2
27 | CC1=C(C#N)C(c2ccccc2)C2=C(N1)c1ccccc1C2=O (stereo not shown) | 1.22
28 | COc1cccc(NC(=O)CSc2nc3ccccc3c(=O)n2CCCC(=O)NCCCN2CCOCC2)c1 | -59.8

Row | Structure (SMILES) | hERG current change (%, negative = inhibition) at 10uM [%]
29 | COc1ccc(CC(=O)Nc2cc(S(=O)(=O)N3CCCCC3)ccc2N2CCN(C)CC2)cc1 | -54
30 | COc1ccccc1-n1c(C)nnc1SCC(=O)NCc1ccccc1 | 11.5
31 | CCOc1ccc(C(=O)NNC(=O)CCNC(=O)c2ccco2)cc1OC | 12.9
32 | COC(=O)N/N=C/c1ccccc1Cl | 19.4
33 | CCCCc1nc2ccccc2c(N)c1CCC.O=C(O)c1cc([N+](=O)[O-])ccc1Cl | -66.4
34 | O=C(C(NS(=O)(=O)c1cccc2nsnc12)c1ccccc1)N1CCN(c2ccccc2)CC1 (stereo not shown) | -71.4
35 | Cc1ccccc1Nc1cc(C(=O)NCc2ccco2)c2ccccc2n1 | 20.3
36 | CSc1ccccc1NC(=O)c1c(Br)cnn1C | -1.39
37 | NC(=O)C1(N2CCCCC2)CCN(C2CC(=O)N(Cc3cccs3)C2=O)CC1 (stereo not shown) | 6.12
38 | CC(C)C(=O)NC(c1cccs1)c1cc([N+](=O)[O-])c2cccnc2c1O (stereo not shown) | 31.7
39 | COc1ccccc1CCNC(=O)C1CCC(=O)N(C2CCCCCC2)C1 (stereo not shown) | -7.62
40 | O=C(C[n+]1ccc2c(c1)nnn2-c1ccccc1)c1ccc(Cl)cc1.[Br-] | -69
41 | Cn1ccnc1SCC(=O)N(C1CCCCC1)C1CCCCC1 | 3.29
42 | CCn1cc(CN2CCC(Oc3ccc(C(=O)N4CCCCC4)cc3)CC2)cn1 | -5.09
43 | Cc1cc(Cl)cc(C)c1OCCOCCNCc1ccccc1.O=C(O)C(=O)O | -52.4
44 | Cc1cc(NCCc2ccccc2F)n2ncnc2n1 | -1.21
45 | Cc1ccc(N/C(N)=N/c2nc(C(F)(F)F)cc(C(F)(F)F)n2)cc1 | 18.9
46 | C/C(=N\NC(=O)c1nc2ccccn2c1C)c1ccc2c(c1)OCO2 | -18.5
47 | Cc1nc(SCC(=O)Nc2cccc(C(=O)O)c2)n[nH]1 | 24.9
48 | Cc1ccc(SCC(=O)OCC(=O)N2CCN(C(=O)c3ccco3)CC2)c(C)c1 | -41.6
49 | CCOC(=O)c1cnn(-c2ccccc2)c1-n1cccc1 | -8.27
50 | CCOc1ccc(C2CC(c3cccc(OC)c3)Nc3nc(N)nn32)cc1 (stereo not shown) | -26
51 | c1ccc(CN2CCCC3(CCCN(Cc4nc(COc5ccccc5)no4)C3)C2)cc1 (stereo not shown) | -69.3
52 | O=C(c1ccco1)N1N=C(c2ccccc2)CC1c1ccc2nccnc2c1 (stereo not shown) | -45
53 | CC(NC(=O)c1ccc2c(c1)OCO2)C(c1cccs1)N1CCN(c2ccccc2)CC1 (stereo not shown) | 3.68
54 | CCOc1cc(CN2CCCCC2)ccc1OC | -8.28
55 | COc1ccc(C(=O)C2CCCN(Cc3cccn3-c3cccnc3)C2)cc1OC (stereo not shown) | -62.9
